The supplement of paper PMC5662767
Structures can show the parent of a compound that is named as a salt.

Tested on: Drosophila S2 cl14 SmoIP sensor cells
Assay: normalized SmoIP GFP fluorescence (untreated unstimulated = 0%, untreated Hh-stimulated = 100%); higher = more Smo activation sensor fluorescence
Details: stimulation: Hh conditioned medium (+Hh); compound concentration: 2 uM; 24 h
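Further: flow cytometry read-out as median GFP intensity of gated cells, compounds added 30 min before Hh-conditioned or mock medium, mock-treated cells serving as unstimulated baseline.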

Structure (SMILES)	normalized SmoIP GFP fluorescence [%]
Nc1cccc2c1CN(C1CCC(=O)NC1=O)C2=O (stereo unspecified) [Lenalidomide]	115
CCc1ccc(/C=C2/SC(=S)NC2=O)cc1	105
Cc1ccc(F)c(NC(=O)Nc2ccc(-c3cccc4[nH]nc(N)c34)cc2)c1	115
CNC(=O)c1cc(COc2nnc(Nc3ccc(Cl)cc3)c3ccoc23)ccn1 [Telatinib-BAY-57-9352]	104
CNC(=O)c1cc(Oc2ccc(NC(=O)Nc3ccc(Cl)c(C(F)(F)F)c3)cc2)ccn1 [Sorafenib-Tosylate]	112
O=C(NNc1ccccc1)c1ccncc1	105
O=C(O)c1ccc(Nc2ncc3c(n2)-c2ccc(Cl)cc2C(c2c(F)cccc2F)=NC3)cc1	271
Cc1cc(Nc2ccc(NC(=O)c3ccc(Nc4ccnc5ccccc45)cc3)cc2)nc(N)n1	108
Cc1ccccc1-n1c(Cn2nc(-c3cccc(O)c3)c3c(N)ncnc32)nc2cccc(C)c2c1=O	101
Cc1cc(CN2CCN(c3c(Br)cnc4nc(-c5ccc(N6CCN(C)CC6)cc5)[nH]c34)CC2)no1	123
CCCCNc1ccc(C(=O)OCCN(C)C)cc1 [tetracaine-hydrochloride-pontocaine]	117
Cc1cccc(C)c1OCC(=O)N[C@@H](Cc1ccccc1)[C@@H](O)C[C@H](Cc1ccccc1)NC(=O)[C@H](C(C)C)N1CCCNC1=O [Lopinavir]	117
CNC(CC(=O)O)C(=O)O (stereo not drawn) [nmda-n-methyl-d-aspartic-acid]	101

Same assay, conditions: stimulation: mock conditioned medium (-Hh); compound concentration: 2 uM; 24 h

Structure (SMILES)	normalized SmoIP GFP fluorescence [%]
CC1C(=O)OC2C(O)C34C5CC(C(C)(C)C)C36C(OC(=O)C6O)OC4(C(=O)O5)C12O (stereo unspecified) [Ginkgolide-B]	0.489
Oc1ccc([C@H]2COc3cc(O)ccc3C2)cc1 [equol]	-3.9
COC(=O)N[C@H](C(=O)N1CCC[C@H]1c1ncc(-c2ccc(-c3ccc(-c4cnc([C@@H]5CCCN5C(=O)[C@@H](NC(=O)OC)C(C)C)[nH]4)cc3)cc2)[nH]1)C(C)C	7.39
CC(C)c1cc(C(C)C)c(CC(=O)NS(=O)(=O)Oc2c(C(C)C)cccc2C(C)C)c(C(C)C)c1 [Avasimibe(CI-1011)]	-15.8
CCNC(=O)Nc1ccc(-c2nc3c(c(N4CCOC[C@@H]4C)n2)CCN(C2COC2)C3)cc1	-0.151
CCOC(=O)[C@H](CCc1ccccc1)N[C@@H](C)C(=O)N1[C@@H](C(=O)O)C[C@@H]2CCC[C@@H]21 [Ramipril(Altace)]	-16.3
Fc1ccc(C(c2ccc(F)cc2)N2CCN(C/C=C/c3ccccc3)CC2)cc1 [flunarizine-dihydrochloride]	6.74
CC(C)c1nc(CN(C)C(=O)N[C@H](C(=O)N[C@@H](Cc2ccccc2)C[C@H](O)[C@H](Cc2ccccc2)NC(=O)OCc2cncs2)C(C)C)cs1 [Ritonavir]	-4.47
Cc1ccc2nc(NCCN)c3ncc(C)n3c2c1	-9.4
Cc1ccc(Nc2nccc(N(C)c3ccc4c(C)n(C)nc4c3)n2)cc1S(N)(=O)=O [pazopanib]	1.95
CNC(=O)c1cc(Oc2ccc(NC(=O)Nc3ccc(Cl)c(C(F)(F)F)c3)cc2)ccn1 [sorafenib]	9.54
O=C(O)COCCN1CCN(C(c2ccccc2)c2ccc(Cl)cc2)CC1 (stereo unspecified) [Cetirizine-di-hcl]	-7.27
CCC(C)(Oc1ccc(C2(c3ccc(OC(C)(CC)C(=O)O)cc3)CCCCC2)cc1)C(=O)O (stereo unspecified) [clinofibrate]	-14.5
c1ccc(-c2[nH]ncc2-c2ccnc3ccccc23)nc1	0.247
COc1ccc(COc2cc3oc(=O)c4cc(C(C)O)ccc4c3cc2OC)cc1 (stereo unspecified) [Palomid-529-P529]	-15.8
Nc1nc(N)c2nc(-c3ccccc3)c(N)nc2n1 [triamterene]	-6.06
C[C@H]1COC2=C1C(=O)C(=O)c1c2ccc2c1CCCC2(C)C [Cryptotanshinone]	-9.22
CCC(=O)Nc1cccc(Oc2nc(Nc3ccc(N4CCN(C)CC4)cc3OC)ncc2Cl)c1	-6.51
CC(=O)OCC[N+](C)(C)C [Acetylcholine-chloride]	-16.8

Structure (SMILES)	normalized SmoIP GFP fluorescence [%]
COc1ccc(NS(=O)(=O)c2sc3ccc(Cl)cc3c2C)cc1N1CCNCC1	2.86
O=C(c1ccc(Nc2nccc(-c3cc4ccccc4s3)n2)cc1)N1CCC(N2CCCC2)CC1	1.1
CN1CCC(=C2c3ccccc3CC(=O)c3sccc32)CC1 [ketotifen-fumarate-zaditor]	-13.9
CN(NC(=O)CC(=O)NN(C)C(=S)c1ccccc1)C(=S)c1ccccc1 [Elesclomol]	17.1
C[C@H](NC(=O)[C@@H](O)c1cc(F)cc(F)c1)C(=O)N[C@@H]1C(=O)N(C)c2ccccc2-c2ccccc21	9.98
N#Cc1ccc(C(c2ccc(C#N)cc2)n2cncn2)cc1 [Letrozole]	-1.88
Nc1cccc2c1CN(C1CCC(=O)NC1=O)C2=O (stereo unspecified) [Lenalidomide]	28.7
CCc1ccc(/C=C2/SC(=S)NC2=O)cc1	-1.63
Cc1ccc(F)c(NC(=O)Nc2ccc(-c3cccc4[nH]nc(N)c34)cc2)c1	0.274
CNC(=O)c1cc(COc2nnc(Nc3ccc(Cl)cc3)c3ccoc23)ccn1 [Telatinib-BAY-57-9352]	-14.3
CNC(=O)c1cc(Oc2ccc(NC(=O)Nc3ccc(Cl)c(C(F)(F)F)c3)cc2)ccn1 [Sorafenib-Tosylate]	47.1
O=C(NNc1ccccc1)c1ccncc1	-2.71
O=C(O)c1ccc(Nc2ncc3c(n2)-c2ccc(Cl)cc2C(c2c(F)cccc2F)=NC3)cc1	46.7
Cc1cc(Nc2ccc(NC(=O)c3ccc(Nc4ccnc5ccccc45)cc3)cc2)nc(N)n1	-3.5
Cc1ccccc1-n1c(Cn2nc(-c3cccc(O)c3)c3c(N)ncnc32)nc2cccc(C)c2c1=O	-5.98
Cc1cc(CN2CCN(c3c(Br)cnc4nc(-c5ccc(N6CCN(C)CC6)cc5)[nH]c34)CC2)no1	20.5
CCCCNc1ccc(C(=O)OCCN(C)C)cc1 [tetracaine-hydrochloride-pontocaine]	-6.34
Cc1cccc(C)c1OCC(=O)N[C@@H](Cc1ccccc1)[C@@H](O)C[C@H](Cc1ccccc1)NC(=O)[C@H](C(C)C)N1CCCNC1=O [Lopinavir]	6.52
CNC(CC(=O)O)C(=O)O (stereo not drawn) [nmda-n-methyl-d-aspartic-acid]	-3.16
